The source of these data is ChEMBL document CHEMBL1157539, “Thousands of chemical starting points for antimalarial lead identification” (Nature, 2010).

For orientation: Inhibition means the change of the read-out against control, counted positive when it falls. The low end stands for a response near the control, the high end for a response far below the control.

The experiment relates to HepG2. Description: GSK_TCMDC: Percent inhibition of human HepG2 cell line. Test compounds present at 10uM. It counts as functional.
For the molecule `COc1ccc(CNCc2ccsc2)cc1-c1ccc(S(=O)(=O)NCCN2CCCC2)s1.O=C(O)C(F)(F)F`, the Inhibition is 39%. `COc1cc(Nc2nc(N)n(C(=O)c3ccc4c(c3)OCO4)n2)cc(OC)c1OC` had an Inhibition of 60%. In turn, `COc1ccc2nccc([C@@H](O)CN3CCC(NCc4cc5cc(OC(F)(F)F)ccc5[nH]4)CC3)c2c1.O=C(O)C(=O)O` showed an Inhibition of 49%.

In the case of `Cc1nnc2c(NC(=O)NC3CCCC3)cc3cc(-c4ccc(CN(C)C)cc4)ccc3n12`, the Inhibition came out at 100%. Regarding `C[C@H](NC(=O)[C@H](CCCCNC(=O)OC(C)(C)C)NC(=O)OC(C)(C)c1ccc(-c2ccccc2)cc1)C(=O)OCc1ccccc1`, the Inhibition amounted to 4%. With `O=C(Nc1cccc(-c2nc3ccccc3s2)c1)c1ccccc1[N+](=O)[O-]` the figure was 0%; with `Cc1ccc2nc(C)n(C3CCN(C(=O)Cc4ccccc4C)CC3)c2c1`, 2%; with `Cc1c(C(=O)N(C)C)sc2c1c(=O)n(Cc1ccccc1)c(=O)n2CC(=O)Nc1ccccc1F`, 13%. `Cc1cccc(C(=O)Nc2ccnc(N3CCC(N(C)Cc4ccc(C#N)cc4)CC3)c2)c1.O=C(O)C(F)(F)F`: the Inhibition stood at 12%. Consider `N#Cc1ccccc1C(=O)N(Cc1cncn1Cc1cccc(F)c1)CC1CC1`, for which the Inhibition stood at 0%. In turn, `C=C1N(C)c2cc([N+](=O)[O-])c(N)cc2C1(C)C` showed an Inhibition of 22%.

In turn, `CCN(C1CCCCC1)S(=O)(=O)c1ccc(OC)c(N2CCN(C(=O)C(Cl)(Cl)Cl)CC2)c1` displayed an Inhibition of 0%.

For `CCC(C)NS(=O)(=O)c1ccc2nc(Nc3ccc(C)c(Cl)c3)n(C(C)C(C)C)c2c1` (stereo not given), the Inhibition was determined as 22%. With `NS(=O)(=O)c1ccc(CNc2ccc3ncc(-c4ccc(OC(F)(F)F)cc4)n3n2)cc1` the figure was 10%. Take `CC(=O)c1c(Nc2c(C)cc(C)cc2C)oc(C)cc1=O`: the Inhibition came out at 7%.

`CC(C)CNCc1cccc(-c2ccc(CNC3CCN(Cc4ccccc4)CC3)cc2)c1.O=C(O)C(F)(F)F`: the Inhibition was 44%. Molecule `COc1ccc(NC(=O)[C@H](CC(C)C)Nc2ccnc(NCCc3ccc(F)cc3)n2)cc1.O=C(O)C(F)(F)F` gave an Inhibition of 0%. With `O=C(Nc1ccccc1O)c1ccc(Oc2cccc(C(=O)Nc3ccccc3O)c2)cc1` the figure was 33%; with `Cc1cc(N[C@@H](CC(C)C)C(=O)NCCc2ccccc2)nc(NCc2ccccc2C)n1.O=C(O)C(F)(F)F`, 17%; with `FC(F)(F)c1cccc(CCNc2nccc(NCc3ccc(Cl)cc3Cl)n2)c1`, 8%.

`CC(=O)Nc1ncc(C(=O)Nc2cccc(-c3cccc(-c4nc5cccc(C)c5[nH]4)c3)c2)s1` registered an Inhibition of 15%. With `Cc1cccc(CN2CCCC3(CCN(Cc4ccccc4O)C3)C2)c1` (stereo not given), the Inhibition is on record as 14%.

As to `CN1CC=C(c2csc3ccc(NC(=O)Nc4ccc(-c5ccncc5)c5ccccc45)cc23)CC1`, the Inhibition is reported as 20%. Take `CC(=O)Nc1cccc(C(=O)Nc2cccc(-c3ccc(-c4nc5cc(C(F)(F)F)ccc5[nH]4)s3)c2)c1`: the Inhibition came to 80%.

With `COc1ccc2ncc(C#N)c(CCN3C4CCC3CC(NCc3ccc5c(n3)NC(=O)CS5)C4)c2c1.Cl` (stereo not given), the Inhibition was found to be 6%. On to `Fc1ccc(CNc2ccc3ncc(-c4cccnc4)n3n2)cc1`, for which the Inhibition is 7%. The molecule `c1cc(CNc2ncc(-c3ccsc3)c(-c3nccs3)n2)ccn1` came in with an Inhibition of 18%. Turning to `Cc1nc2nc(N)nc(N)c2c(C)c1Cc1cccc(C(F)(F)F)c1.Cl`, the Inhibition is 65%. Molecule `CCN(CC)CCOc1ccc(C(O)(C#CC(O)(c2ccc(C)cc2)c2ccc(OCCN(CC)CC)cc2)c2ccc(C)cc2)cc1` (stereo not given) registered an Inhibition of 94%.

In the case of `O=C(Nc1ccc(OC2CCN(Cc3ccsc3)CC2)c(Cl)c1)c1cccs1.O=C(O)C(F)(F)F`, the Inhibition came out at 16%. The molecule `Cc1ccc2c(c1[N+](=O)[O-])N=NCC2Oc1ccccc1` (stereo not given) yielded an Inhibition of 16%. Next, `CCNc1cc(C(=O)N[C@@H](Cc2ccccc2)[C@H](O)CNCCc2cccc(C(F)(F)F)c2)cc(N2CCCC2=O)c1.O=CO`: 7%; `COCCNCc1cccc(-c2ccc3nccc(Nc4cc(O)ccc4C)c3c2)c1`: 0%; `Cc1cc(NCc2ccccc2)nc(NCc2ccccc2)n1`: 21%. `COc1ccccc1CCNc1nc(C)cc(N[C@@H](Cc2ccccc2)C(=O)NCc2cccs2)n1.O=C(O)C(F)(F)F`: the Inhibition is listed as 18%.

Turning to `CCOC(=O)CCCc1cc(NC2CCN(C)CC2)nc(Nc2ccc(OC)cc2)n1`, the Inhibition was 41%. With `O=c1cc(NCCCNCc2cc(Br)ccc2F)[nH]c2ccccc12`, the Inhibition came out at 0%. Turning to `Cc1[nH]cc(Br)c(=O)c1-c1ccc(Oc2ccccc2)cc1`, the Inhibition came to 0%. Consider `CC(C)(C)c1ccc(CNCC(C)(C)c2nc(-c3ccnc(N)n3)c(-c3ccc(Cl)c(O)c3)[nH]2)cc1.Cl`, for which the Inhibition was 28%. `CCNc1cc(C(=O)N[C@@H](Cc2ccccc2)[C@H](O)CNC(C)C)cc(N2CC(c3ccccc3)CCS2(=O)=O)c1` (stereo not given in full) had an Inhibition of 0%.
